A selection: hits, their analogues and other compounds. The true share with any hit is near 11%.
HPGD inh – HPGD (human) dehydrogenase inhibition | 150,000 compounds, 4.3% hits | P15428 | purified HPGD, NADH fluorescence kinetic, PGE2 substrate | Potency, µM, inactives show top-dose activity change, negative = inhibition, most hits filed as inhibitors; note: potency is the fitted concentration of half-maximal effect
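20 nM HPGD preincubated 15 min at room temperature with compound in 50 mM Tris-HCl pH 8, 0.01% Tween 20. Started with 1 mM NAD+ and 30 uM prostaglandin E2; NADH fluorescence (360/450 nm) read 5 times over 30-s intervals, last minus first.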
PNC inhibitor – perinucleolar compartment assembly inhibition. PC3M PTB-GFP, PNC prevalence imaging, 16 h; stronger effect = lower value. activity change (PNC), negative = inhibition, % at 10 µM. 140,000 compounds, 3.1% hits;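 active = readout at or below -70, meaning at least 70% loss of cells showing the perinucleolar compartment, a nuclear body marking cancer cells; inconclusive = readout between -30 and a set limit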;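 note: plate controls were DMSO wells for no effect and camptothecin positive control wells for full effect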
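PC3M cells stably expressing PTB-GFP, 750–1000 cells/well, treated 16 h at 37 °C with compound (23 nl of library stock), in duplicate. After paraformaldehyde fixation and Hoechst stain, imaged at 20x; PNC prevalence scored by image analysis.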
ALDH1A1 inh – blocks purified human ALDH1A1 activity. P00352. Purified ALDH1A1, NADH fluorescence, propionaldehyde substrate. Potency, µM (top dose mostly 75.3 µM), without a hit: at the top dose activity, negative = inhibition, actives largely listed as inhibitors. 220,000 compounds, 7.3% hits;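 note: potency is the fitted concentration of half-maximal effect; plate controls were no enzyme wells and a reference inhibitor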
Target sequence (P00352 whole entry, looked up): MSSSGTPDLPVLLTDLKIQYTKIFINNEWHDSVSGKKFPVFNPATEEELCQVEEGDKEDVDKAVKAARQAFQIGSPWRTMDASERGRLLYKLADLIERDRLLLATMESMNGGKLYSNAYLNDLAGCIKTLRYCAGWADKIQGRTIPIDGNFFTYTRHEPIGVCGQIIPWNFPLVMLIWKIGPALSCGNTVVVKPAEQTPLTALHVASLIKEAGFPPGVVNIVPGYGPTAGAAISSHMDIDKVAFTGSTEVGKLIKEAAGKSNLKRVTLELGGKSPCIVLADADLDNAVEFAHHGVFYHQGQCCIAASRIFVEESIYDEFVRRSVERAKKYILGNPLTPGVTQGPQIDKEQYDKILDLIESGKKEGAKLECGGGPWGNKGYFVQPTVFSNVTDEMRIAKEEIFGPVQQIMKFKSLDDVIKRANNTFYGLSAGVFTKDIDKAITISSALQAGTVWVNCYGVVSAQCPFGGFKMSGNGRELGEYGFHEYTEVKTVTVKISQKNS
* hit, by the source's call; ? = inconclusive; nt = no result shown; [ ] = another dose, or the depositor's remark. Unless noted, calls come from the whole dose curve; as a rule, active = well fitted inhibition curve with a large enough effect (not every such curve was filed as active); inconclusive = small, poorly fitted or top-dose-only effect, or another doubt; inactive = no such curve, though single readings can be large or run the other way. Unless noted, % is set by controls: 0 for no effect and ±100 for the full control effect.

SMILES | HPGD inh | PNC inhibitor | ALDH1A1 inh
O=C1c2cccc3cccc(c23)C(=O)N1CCCN(C(=O)c1cccs1)c1cccc(F)c1 | ? | 58 | ?
COc1cc(C=C(c2nc3ccccc3s2)c2nc3ccccc3s2)ccc1O | -17% | 22 | -9%
COc1ccccc1NC(=O)CNS(=O)(=O)c1ccccc1 | -6% | -1 | ?
OCC1OC(n2nc3ccccc3n2)C(O)C(O)C1O (configuration not stated) | -3% | 22 | 3%
O=C(Cn1nc(-c2ccccc2F)ccc1=O)Nc1ccc(S(=O)(=O)N2CCCCCC2)cc1 | 32µM* | 9 | ?
O=C1CC(N2CCN(c3ccccc3)CC2)C(=O)N1c1ccc2c(c1)OCO2 (configuration not stated) | nt | nt | -2%
CC(=O)CCOC1CCCCO1 (configuration not stated) | -8% | nt | 9%
COc1ccc(NC(=O)CN2CCN(Cc3ccc4c(c3)OCO4)CC2)cc1OC | -4% | -11 | ?
CN(CCc1ccc(Cl)c(Cl)c1)CCN1CCCC1 | -8% | nt | 10%
O=c1c2ccccc2c2ccccc2c(=O)n1Cc1cccnc1 | -8% | 10 | 1%
COc1ccc(N=C(C)C2=C(O)CSC2=O)cc1 | -15% | 19 | ?
O=C(O)[C@H](/C=C\c1ccccc1)c1ccccc1 | -10% | nt | -3%[13.5 µM]
CCOC(=O)N1CCN(C(=O)CN(c2cccc(C)c2)S(=O)(=O)c2ccccc2)CC1 | 1% | 0 | -5%
COc1ccc(NC(=O)C(c2cc3c(cc2[N+](=O)[O-])OCO3)N(C)c2ccccc2)cc1 (configuration not stated) | -13% | -26 | ?
CN=C(NC#N)Nc1ccc(C2=NNC(=O)CC2C)cc1 (configuration not stated) | -8% | nt | -2%
COc1cccc(N2CCN(CC(=O)C34CC5CC(CC(C5)C3)C4)CC2)c1 | -8% | ? | 16µM*
Cc1cc(NC(=S)Nc2ccccc2)ccc1Br | -4% | 31 | -1%
Cc1[nH]c2ccccc2c1C(=O)CSc1ccccc1 | -10% | -10 | -8%
COc1ccc2nc(SCc3nc(N)nc(Nc4ccccc4)n3)[nH]c2c1 | -19% | ? | 7.9µM*
CC(C)CN1CN(Cc2ccccc2)CNC1=S | 3% | -18 | -3%
Cn1c(NC(=O)Cc2cccc3ccccc23)cc(=O)n(C)c1=O | nt | nt | 14µM*
Cc1ccccc1C(OCCN(C(C)C)C(C)C)c1ccccc1 (configuration not stated) | 1% | 1 | -9%
O=C(NCc1ccco1)c1sc2ccccc2c1Cl | 16µM* | 8 | ?
CCOC(=O)c1c(N)nn(C(=O)C(C)C)c1-c1ccccc1 | -20% | -17 | 1%
COc1ccc2nc(SCC(=O)Nc3cc(OC)c(OC)cc3C(=O)O)c(C)cc2c1 | nt | nt | -3%
SMILES | HPGD inh | PNC inhibitor | ALDH1A1 inh
O=C(NNC(=S)NC(=O)c1ccccc1[N+](=O)[O-])c1ccccc1 | -2% | ? | -4%
CC(=O)c1c(C)oc2ccc(O)c(CN3CCOCC3)c12 | -10% | -8 | -12%
CCOC(=O)C1CCN(Cc2nc3ccc([N+](=O)[O-])cc3c(=O)n2-c2ccc(OC)cc2OC)CC1 | nt | nt | 20µM*
CCCCCCCC(=O)OCCOC(=O)CCCCCCC | -3% | nt | 12%
COc1cc(NS(=O)(=O)c2cccc3nsnc23)cc(OC)c1 | -3% | -82* | 7%
COc1cc(CNCCNC(=O)c2nonc2N)ccc1OCc1ccc(Cl)nc1 | nt | nt | 3%
CC(C)=CC1C=C(C)C(C)C2C(=O)NNC(=O)C12 (configuration not stated) | -9% | -16 | 3.5µM*
COc1ccccc1C(=O)Nc1ccc(S(=O)(=O)Nc2cc(C)nc(C)n2)cc1 | -3% | ? | ?
O=[N+]([O-])c1ccc(/C=C/c2ccc3ccccc3n2)cc1 | nt | nt | 2%
O=c1c2ccccc2nnn1CSc1nnc2ccccn12 | -5% | -28 | -1%
CSc1nc(-c2ccco2)nn1C(=O)c1ccccc1 | 14µM* | -4 | -43%
S=C(NCCN1CCOCC1)NC1CCCC1 | nt | nt | 12%
CCC[C@@H]1C[C@@H](C(=O)N[C@@H]([C@H]2O[C@H](SC)[C@H](O)[C@@H](O)[C@H]2O)[C@@H](C)O)N(C)C1 | -6% | nt | 6%
O=C(CCl)Nc1ccccc1Sc1ccccc1 | -8% | ? | 4µM*
O=C1c2ccccc2-c2n[nH]c3cccc1c23 | -21% | nt | 3.2µM*
COc1cc2c(cc1OC)C(c1ccccc1O)N(C1CC(=O)N(c3ccccc3)C1=O)CC2 (configuration not stated) | -13% | ? | 13µM*
O=S(=O)(c1ccccc1)N1CCC2(CC1)CN(Cc1ccccc1)C2 | -5% | nt | 13%
CN1CCN(c2ccc([N+](=O)[O-])cc2C(=O)c2ccc(Br)cc2)CC1 | -12% | -14 | 28µM*
Cc1onc(-c2ccccc2)c1C(=O)NC(=S)NNC(=O)c1cccnc1 | -6% | -13 | ?
Cc1ccc(C)c(NC(=S)NNC(=O)c2csc3c2CCC(C)C3)c1 (configuration not stated) | -10% | -113* | 10µM*
Cc1ccc(CNC(=S)NCc2ccncc2)cc1 | nt | nt | -14%
Cc1ccc(C(=O)NCc2nnc(SCC(=O)NC(C)c3ccccc3)n2C)cc1 (configuration not stated) | nt | nt | -8%
CC(C)NCC#CCOc1ccc(Cl)cc1 | nt | nt | 2.4µM*
CCOC(=O)CCN1C(=O)[C@H]2[C@H]3[C@H](O)[C@H](O)C/C(=N/OCc4ccccc4)[C@@H]3CC[C@@H]2C1=O | nt | nt | -9%[13.5 µM]
CC1=NN(c2ccc(C(F)(F)F)cn2)C(=O)C1 | -9% | 13 | 22µM*
SMILES | HPGD inh | PNC inhibitor | ALDH1A1 inh
CCN(CC)CCCNC(=O)Cn1nc([N+](=O)[O-])c(Cl)c1C | nt | nt | 6%
CC(/C=N/NC(=O)Cn1cnc2c1c(=O)n(C)c(=O)n2C)=C\c1ccco1 | nt | nt | 22µM*
O=C(N/N=C/c1cc2c3c(c1O)CCCN3CCC2)c1ccccc1O | -30% | -113* | -4%
CSc1nc(-c2ccco2)nn1C(=O)c1ccco1 | -20% | 7 | 0%
Cc1ccnc(SCc2cc(=O)c(OC(=O)c3ccco3)co2)n1 | -5% | 42 | 6%
CCOC(=O)c1nc2sc(C)c(C)c2c(=O)[nH]1 | ? | 27 | ?
O=C(NNC(=O)C12CC3CC(CC(C3)C1)C2)[C@@H]1C[C@H]1c1ccccc1 | nt | nt | -9%
Cc1ccc(-c2c[n+](CC(=O)Nc3cc(=O)n(C)c(=O)n3C)c3n2CCC3)cc1 | -7% | 30 | 7%
Cc1ccc2c(c1)N(CC(=O)O)C(=O)CO2 | -6% | -4 | -6%
O=C(Nc1ccccc1OC(F)F)c1cc2c(s1)CCC2 | -17% | ? | ?
O=C(Nc1ccccc1)c1nsnc1C(=O)Nc1ccccc1 | nt | nt | 6%
COC(=O)C1=C(C)OC(N)=C(C#N)C1c1ccco1 (configuration not stated) | -10% | ? | -10%
COc1ccccc1C(=O)Nc1cccc(N(C)S(C)(=O)=O)c1 | -14% | -100* | -4%
CN(C)CCNc1nc2c(c(=O)[nH]c(=O)n2C)n1CC(O)COc1ccc(Cl)cc1Cl (configuration not stated) | 22µM* | -19 | ?
COCCN=C1Sc2nc3ccc(C)cc3cc2CN1Cc1ccco1 | -20% | 9 | 25µM*
Cc1ccccc1Nc1nc(-c2sc(NC(=O)c3cccc(Cl)c3)nc2C)cs1 | -14% | ? | 18µM*
CN(C)/N=N/c1nc[nH]c1C(N)=O | -21% | nt | ?
